Laboratory results taken from PubChem BioAssay AID1159580 (chemical genetic matrix, 2015).
Where “and” joins values, the source holds several entries; their conditions need not be identical. Equal values may be shown once. Among all 5,500 compounds or so, about 2,000 (36%) were called active. Inconclusive results (about 18%) are left out. Rule as the data show it: active = normalized growth mostly below about 0.91 (no sharp cut-off); inconclusive = no clear call, values can overlap the other calls; inactive = mostly above about 0.92. This is one part of the list.

Test: chemical genetic growth profiling, strain panel (AID 1159580);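 also: tested at 20 µM; growth read once vehicle control cultures reached saturation at 30 °C; 1 = growth at the plate median or of vehicle wells; lower values mean less growth of the strain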
Conditions: S. cerevisiae deletion strains, growth OD

Measured: normalized growth

COc1ccc2cc3[n+](cc2c1OC)CCc1cc2c(cc1-3)OCO2
inactive: locus YAL021C, strain ccr4, stronger effect = lower value 0.997 | locus YAL026C, strain drs2, stronger effect = lower value 0.99 | locus YAL030W, strain snc1, stronger effect = lower value 0.996 | locus YBL061C, strain skt5, stronger effect = lower value 0.986 | locus YBR009C, strain hhf1, stronger effect = lower value 1 | locus YBR021W, strain FUR4, stronger effect = lower value 0.847 | locus YBR023C, strain chs3, stronger effect = lower value 0.982 | locus YBR171W, strain sec66, stronger effect = lower value 0.983 | locus YBR231C, strain swc5, stronger effect = lower value 0.985 | locus YBR279W, strain paf1, stronger effect = lower value 0.987 | locus YCL011C, strain gbp2, stronger effect = lower value 0.998 | locus YCL016C, strain dcc1, stronger effect = lower value 0.982 | locus YCL061C, strain MRC1, stronger effect = lower value 1.01 | locus YCL069W, strain vba3, stronger effect = lower value 0.999 | locus YCR088W, strain abp1, stronger effect = lower value 0.98 | locus YDL005C, strain med2, stronger effect = lower value 0.984 | locus YDL040C, strain nat1, stronger effect = lower value 0.986 | locus YDL185W, strain tfp1, stronger effect = lower value 1 | locus YDR001C, strain nth1, stronger effect = lower value 0.981 | locus YDR069C, strain doa4, stronger effect = lower value 1 | locus YDR137W, strain rgp1, stronger effect = lower value 0.979 | locus YDR159W, strain sac3, stronger effect = lower value 1.02 | locus YDR195W, strain ref2 0.977 | locus YDR297W, strain sur2, stronger effect = lower value 0.99 | locus YDR334W, strain swr1, stronger effect = lower value 0.973 | locus YDR335W, strain msn5, stronger effect = lower value 0.967 | locus YDR392W, strain spt3, stronger effect = lower value 0.984 | locus YEL003W, strain gim4, stronger effect = lower value 0.99 | locus YEL037C, strain rad23, stronger effect = lower value 0.981 | locus YEL061C, strain CIN8 (second series), stronger effect = lower value 0.993 | locus YER015W, strain faa2, stronger effect = lower value 0.991 | locus YER016W, strain bim1, stronger effect = lower value 0.981 | locus YER111C, strain swi4, stronger effect = lower value 1 | locus YER155C, strain BEM2 (second series), stronger effect = lower value 0.968 | locus YER155C, strain BEM2, stronger effect = lower value 0.957 | locus YFR010W, strain ubp6, stronger effect = lower value 0.992 | locus YGL167C, strain pmr1, stronger effect = lower value 0.983 | locus YGL173C, strain kem1, stronger effect = lower value 0.989 | locus YGL227W, strain vid30, stronger effect = lower value 0.989 | locus YGL240W, strain doc1, stronger effect = lower value 0.996 | locus YGL253W, strain hxk2, stronger effect = lower value 0.988 | locus YHR013C, strain ard1, stronger effect = lower value 0.943 | locus YHR027C, strain rpn1, stronger effect = lower value 0.998 | locus YHR142W, strain chs7, stronger effect = lower value 0.995 | locus YIL125W, strain kgd1, stronger effect = lower value 0.966 | locus YJL092W, strain hpr5, stronger effect = lower value 0.982 | locus YJL095W, strain BCK1 (second series), stronger effect = lower value 1.01 | locus YJL115W, strain asf1, stronger effect = lower value 0.986 | locus YJL129C, strain trk1, stronger effect = lower value 0.993 | locus YJL154C, strain vps35, stronger effect = lower value 0.974 | locus YJL164C, strain tpk1, stronger effect = lower value 0.99 | locus YJL166W, strain qcr8, stronger effect = lower value 1.01 | locus YJL187C, strain SWE1, stronger effect = lower value 0.989
active: locus YAL013W, strain DEP1, stronger effect = lower value 0.509 | locus YBR229C, strain ROT2, stronger effect = lower value 0.762 | locus YCL029C, strain bik1, stronger effect = lower value 0.379 | locus YDL035C, strain GPR1, stronger effect = lower value 0.278 | locus YDL074C, strain BRE1, stronger effect = lower value 0.352 | locus YDL101C, strain DUN1, stronger effect = lower value 0.569 | locus YDL134C, strain PPH21, stronger effect = lower value 0.398 | locus YDL192W, strain arf1, stronger effect = lower value 0.436 | locus YDR101C, strain arx1, stronger effect = lower value 0.278 | locus YDR150W, strain NUM1, stronger effect = lower value 0.681 | locus YDR162C, strain NBP2, stronger effect = lower value 0.533 | locus YDR318W, strain mcm21, stronger effect = lower value 0.461 | locus YDR388W, stronger effect = lower value 0.365 | locus YDR502C, strain sam2, stronger effect = lower value 0.345 | locus YEL061C, strain CIN8, stronger effect = lower value 0.567 | locus YER110C, stronger effect = lower value 0.452 | locus YER167W, strain BCK2, stronger effect = lower value 0.467 | locus YGL078C, strain dbp3, stronger effect = lower value 0.854 | locus YGL086W, strain mad1, stronger effect = lower value 0.394 | locus YGL248W, strain PDE1, stronger effect = lower value 0.3 | locus YGR078C, strain PAC10, stronger effect = lower value 0.481 | locus YGR135W, strain pre9, stronger effect = lower value 0.318 | locus YGR229C, strain SMI1, stronger effect = lower value 0.454 | locus YGR252W, strain gcn5, stronger effect = lower value 0.604 | locus YHR030C, strain SLT2, stronger effect = lower value 0.664 and 0.844 | locus YHR079C, strain IRE1 (second series), stronger effect = lower value 0.439 | locus YHR079C, strain IRE1, stronger effect = lower value 0.783 | locus YHR094C, strain hxt1, stronger effect = lower value 0.689 | locus YHR129C, strain ARP1, stronger effect = lower value 0.699 | locus YHR200W, strain rpn10, stronger effect = lower value 0.518 | locus YIL066C, strain RNR3, stronger effect = lower value 0.373 | locus YIL073C, strain SPO22, stronger effect = lower value 0.209 | locus YIR030C, strain dcg1, stronger effect = lower value 0.521 | locus YJL095W, strain BCK1, stronger effect = lower value 0.417 and 0.79 | locus YJL134W, strain LCB3, stronger effect = lower value 0.874 | locus YJL168C, strain set2, stronger effect = lower value 0.826 | locus YJL187C, strain SWE1 (second series), stronger effect = lower value 0.291 | locus YJR043C, strain POL32, stronger effect = lower value 0.482 | locus YJR066W, strain TOR1, stronger effect = lower value 0.765
